The source of these data is article PMC7862700, “An all-to-all approach to the identification of sequence-specific readers for epigenetic DNA modifications on cytosine”.

Common to all, as to assay: DAPPL (digital affinity profiling via proximity ligation, sequencing); 10 mM Tris-HCl pH 7.5, 50 mM NaCl, 1 mM DTT, 4% glycerol, room temperature, 30 min; GST-TFs on glutathione beads, 16-mer random dsDNA library, 0.1% formaldehyde crosslink after washing; high values mean tight binding
For one assay, the target named is T1, FLI1 (Homo sapiens, UniProt Q01543 1-452).
T1 sequence: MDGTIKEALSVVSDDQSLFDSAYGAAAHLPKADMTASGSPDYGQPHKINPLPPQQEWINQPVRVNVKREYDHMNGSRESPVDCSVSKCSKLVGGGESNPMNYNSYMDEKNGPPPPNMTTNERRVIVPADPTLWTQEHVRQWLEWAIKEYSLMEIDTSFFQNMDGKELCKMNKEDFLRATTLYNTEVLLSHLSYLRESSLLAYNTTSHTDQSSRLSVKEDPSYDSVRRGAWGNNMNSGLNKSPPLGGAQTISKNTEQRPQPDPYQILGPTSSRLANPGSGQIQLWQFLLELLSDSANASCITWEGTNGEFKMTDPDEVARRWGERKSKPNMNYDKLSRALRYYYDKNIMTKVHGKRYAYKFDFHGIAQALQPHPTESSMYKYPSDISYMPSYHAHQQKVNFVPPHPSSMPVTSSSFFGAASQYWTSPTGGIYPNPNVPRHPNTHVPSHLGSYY
The following applies: protein: recombinant; tags: N-terminal GST; dsDNA, one strand shown. A digest of the protocol:
(§1)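 Binding signal is each hexamer's read frequency for a factor divided by its frequency in the tag-only sample. The factors were GST-fused human transcription factors from yeast, captured on glutathione beads, DNA-barcoded and pooled with that sample. Pools were incubated with 200 nmole of a random double-stranded 16-mer DNA library in Tris/NaCl/DTT/glycerol buffer at room temperature for 30 min, then washed, crosslinked with 0.1% formaldehyde, proximity-ligated with BsaI/T4 ligase (1 h, 37 °C), PCR-amplified and sequenced on an Illumina NextSeq500.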

The target of the next assay is T2, ELK1 (Homo sapiens, UniProt P19419 1-428).
T2 sequence: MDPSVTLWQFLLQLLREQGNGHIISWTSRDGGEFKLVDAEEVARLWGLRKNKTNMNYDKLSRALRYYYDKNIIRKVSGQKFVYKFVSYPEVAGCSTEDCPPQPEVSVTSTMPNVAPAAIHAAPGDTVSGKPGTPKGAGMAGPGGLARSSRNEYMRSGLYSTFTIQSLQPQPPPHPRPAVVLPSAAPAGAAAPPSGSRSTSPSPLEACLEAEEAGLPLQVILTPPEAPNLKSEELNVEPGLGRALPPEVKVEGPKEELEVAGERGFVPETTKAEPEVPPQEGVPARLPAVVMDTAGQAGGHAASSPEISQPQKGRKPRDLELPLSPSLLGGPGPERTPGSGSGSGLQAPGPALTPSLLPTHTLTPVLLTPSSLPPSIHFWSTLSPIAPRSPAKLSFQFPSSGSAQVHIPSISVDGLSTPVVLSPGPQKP
Particulars: protein: recombinant; tags: N-terminal GST; dsDNA, one strand shown. In a few lines: as §1

In the next assay the target is T3, GABPA (Homo sapiens, UniProt Q06546 1-454).
T3 sequence: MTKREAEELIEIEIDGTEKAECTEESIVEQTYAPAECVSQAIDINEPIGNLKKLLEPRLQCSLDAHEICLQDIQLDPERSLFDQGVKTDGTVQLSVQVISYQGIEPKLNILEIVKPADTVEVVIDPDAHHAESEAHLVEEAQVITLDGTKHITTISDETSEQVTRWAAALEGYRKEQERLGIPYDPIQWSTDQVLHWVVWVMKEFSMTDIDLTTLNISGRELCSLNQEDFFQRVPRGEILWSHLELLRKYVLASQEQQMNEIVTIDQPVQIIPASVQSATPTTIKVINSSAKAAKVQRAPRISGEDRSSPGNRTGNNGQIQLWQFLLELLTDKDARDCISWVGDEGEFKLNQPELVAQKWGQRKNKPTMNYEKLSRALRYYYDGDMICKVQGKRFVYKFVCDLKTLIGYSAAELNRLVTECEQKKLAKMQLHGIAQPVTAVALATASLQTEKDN
The following applies: protein: recombinant; tags: N-terminal GST; dsDNA, one strand shown. A digest of the protocol:
as §1

The target in another assay is T4, ERG (Homo sapiens, UniProt P11308 1-479).
T4 sequence: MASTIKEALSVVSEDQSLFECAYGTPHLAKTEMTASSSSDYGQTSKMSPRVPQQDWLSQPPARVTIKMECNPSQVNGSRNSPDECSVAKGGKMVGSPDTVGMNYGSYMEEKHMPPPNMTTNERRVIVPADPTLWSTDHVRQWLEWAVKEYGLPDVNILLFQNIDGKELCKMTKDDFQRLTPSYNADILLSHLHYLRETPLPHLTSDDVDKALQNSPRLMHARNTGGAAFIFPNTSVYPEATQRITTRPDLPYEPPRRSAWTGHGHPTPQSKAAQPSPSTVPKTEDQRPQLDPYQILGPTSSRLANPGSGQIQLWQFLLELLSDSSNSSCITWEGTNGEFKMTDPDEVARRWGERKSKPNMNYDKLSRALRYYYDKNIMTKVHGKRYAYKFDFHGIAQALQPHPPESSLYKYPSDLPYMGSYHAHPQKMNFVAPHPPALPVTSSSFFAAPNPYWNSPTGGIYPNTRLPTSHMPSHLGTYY
Particulars: protein: recombinant; tags: N-terminal GST; dsDNA, one strand shown. A digest of the protocol: as §1

The target in a further assay is ELF1 (Homo sapiens, UniProt P32519 1-619). Particulars: protein: recombinant; tags: N-terminal GST; dsDNA, one strand shown. In a few lines:
as §1

For another assay, the target named is T5, EHF (Homo sapiens, UniProt Q9NZC4 1-300).
T5 sequence: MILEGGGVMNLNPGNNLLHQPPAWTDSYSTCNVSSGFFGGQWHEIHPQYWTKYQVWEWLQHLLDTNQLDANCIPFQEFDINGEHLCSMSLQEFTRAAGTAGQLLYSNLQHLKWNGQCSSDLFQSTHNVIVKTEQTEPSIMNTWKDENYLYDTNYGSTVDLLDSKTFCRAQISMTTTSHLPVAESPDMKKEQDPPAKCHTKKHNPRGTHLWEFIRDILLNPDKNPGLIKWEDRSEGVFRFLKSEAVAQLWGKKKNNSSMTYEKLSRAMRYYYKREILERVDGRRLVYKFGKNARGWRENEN
The following applies: protein: recombinant; tags: N-terminal GST; dsDNA, one strand shown. In a few lines: as §1

Another assay has as its target SPI1 (Homo sapiens, UniProt P17947 1-270). Particulars: protein: recombinant; tags: N-terminal GST; dsDNA, one strand shown. A digest of the protocol:
as §1

In a further assay the target is SPIB (Homo sapiens, UniProt Q01892 1-262). Particulars: protein: recombinant; tags: N-terminal GST; dsDNA, one strand shown. A digest of the protocol: as §1
Sequence of SPIB (Q01892 whole entry): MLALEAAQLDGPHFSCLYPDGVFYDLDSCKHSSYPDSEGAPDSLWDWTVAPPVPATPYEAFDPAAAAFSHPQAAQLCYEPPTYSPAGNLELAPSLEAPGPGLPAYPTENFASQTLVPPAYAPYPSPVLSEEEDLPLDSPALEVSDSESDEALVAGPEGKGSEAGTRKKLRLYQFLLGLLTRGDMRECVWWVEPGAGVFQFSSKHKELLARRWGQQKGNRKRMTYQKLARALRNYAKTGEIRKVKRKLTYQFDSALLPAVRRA
The target in a further assay is T6, ELK3 (Homo sapiens, UniProt P41970 1-407).
T6 sequence: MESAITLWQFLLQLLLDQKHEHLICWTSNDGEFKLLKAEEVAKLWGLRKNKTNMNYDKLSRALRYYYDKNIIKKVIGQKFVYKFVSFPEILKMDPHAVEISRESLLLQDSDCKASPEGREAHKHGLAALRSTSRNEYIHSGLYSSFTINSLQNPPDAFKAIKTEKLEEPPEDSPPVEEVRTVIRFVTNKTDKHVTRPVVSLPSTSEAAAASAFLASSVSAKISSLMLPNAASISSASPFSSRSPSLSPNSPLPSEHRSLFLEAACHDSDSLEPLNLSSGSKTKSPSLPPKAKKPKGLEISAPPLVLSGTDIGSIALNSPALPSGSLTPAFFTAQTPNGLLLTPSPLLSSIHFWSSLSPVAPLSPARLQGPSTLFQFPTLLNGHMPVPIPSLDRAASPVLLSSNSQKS
The following applies: protein: recombinant; tags: N-terminal GST; dsDNA, one strand shown. A digest of the protocol:
as §1

For another assay, the target named is T7, FEV (Homo sapiens, UniProt Q99581 1-238).
T7 sequence: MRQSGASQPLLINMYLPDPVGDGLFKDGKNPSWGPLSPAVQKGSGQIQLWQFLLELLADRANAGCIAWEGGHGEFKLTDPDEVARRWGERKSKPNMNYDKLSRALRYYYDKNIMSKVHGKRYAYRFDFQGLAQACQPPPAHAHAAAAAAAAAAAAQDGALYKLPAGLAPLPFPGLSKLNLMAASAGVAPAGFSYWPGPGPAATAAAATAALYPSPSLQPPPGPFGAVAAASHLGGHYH
The following applies: protein: recombinant; tags: N-terminal GST; dsDNA, one strand shown. A digest of the protocol:
as §1

A further assay addresses ETV5 (Homo sapiens, UniProt P41161 1-510). The following applies: protein: recombinant; tags: N-terminal GST; dsDNA, one strand shown. A digest of the protocol:
as §1

For the next assay, the target named is HSF1 (Homo sapiens, UniProt Q00613 1-529). Particulars: protein: recombinant; tags: N-terminal GST; chain copies: 3; dsDNA, one strand shown. In a few lines: as §1
Sequence of HSF1 (Q00613 whole entry): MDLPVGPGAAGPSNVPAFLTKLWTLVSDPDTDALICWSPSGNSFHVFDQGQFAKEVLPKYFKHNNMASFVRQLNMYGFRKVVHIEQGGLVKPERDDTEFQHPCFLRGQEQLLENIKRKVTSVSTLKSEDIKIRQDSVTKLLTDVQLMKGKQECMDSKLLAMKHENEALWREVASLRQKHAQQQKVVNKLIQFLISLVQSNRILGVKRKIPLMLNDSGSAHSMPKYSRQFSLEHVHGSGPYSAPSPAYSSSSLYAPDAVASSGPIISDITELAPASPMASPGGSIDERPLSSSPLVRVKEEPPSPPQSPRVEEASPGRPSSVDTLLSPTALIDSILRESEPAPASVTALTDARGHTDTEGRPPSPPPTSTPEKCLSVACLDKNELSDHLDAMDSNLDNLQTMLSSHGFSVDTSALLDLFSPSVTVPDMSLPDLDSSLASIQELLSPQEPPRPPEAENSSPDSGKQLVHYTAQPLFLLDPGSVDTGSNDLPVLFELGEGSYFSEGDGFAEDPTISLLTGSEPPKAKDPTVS
Another assay concerns the target T8, SPIC (Homo sapiens, UniProt Q8N5J4 1-248).
T8 sequence: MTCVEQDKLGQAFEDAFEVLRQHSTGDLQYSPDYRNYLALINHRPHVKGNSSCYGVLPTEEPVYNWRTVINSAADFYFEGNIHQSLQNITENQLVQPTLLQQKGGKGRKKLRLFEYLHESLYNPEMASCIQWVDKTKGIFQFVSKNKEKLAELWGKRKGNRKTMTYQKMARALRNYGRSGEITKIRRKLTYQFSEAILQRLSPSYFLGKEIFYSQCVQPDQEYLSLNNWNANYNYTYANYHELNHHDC
The following applies: protein: recombinant; tags: N-terminal GST; dsDNA, one strand shown. A digest of the protocol: as §1

The next assay deals with ELF4 (Homo sapiens, UniProt Q99607 1-663). Particulars: protein: recombinant; tags: N-terminal GST; dsDNA, one strand shown. In a few lines:
as §1

Another assay addresses T9, ELK4 (Homo sapiens, UniProt P28324-2 1-405).
T9 sequence: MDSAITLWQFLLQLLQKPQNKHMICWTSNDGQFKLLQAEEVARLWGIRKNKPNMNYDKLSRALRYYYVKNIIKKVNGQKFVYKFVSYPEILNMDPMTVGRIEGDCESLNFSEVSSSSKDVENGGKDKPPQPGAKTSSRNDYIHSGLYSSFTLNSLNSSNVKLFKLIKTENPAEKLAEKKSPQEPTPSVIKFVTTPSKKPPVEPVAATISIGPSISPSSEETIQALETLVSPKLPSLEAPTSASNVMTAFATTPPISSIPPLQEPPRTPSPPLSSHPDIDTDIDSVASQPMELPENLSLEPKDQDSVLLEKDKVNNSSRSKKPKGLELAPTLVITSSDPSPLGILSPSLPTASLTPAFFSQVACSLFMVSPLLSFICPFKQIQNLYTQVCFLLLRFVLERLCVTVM
Particulars: protein: recombinant; tags: N-terminal GST; dsDNA, one strand shown. A digest of the protocol:
as §1

For another assay, the target named is T10, ETV2 (Homo sapiens, UniProt O00321 1-342).
T10 sequence: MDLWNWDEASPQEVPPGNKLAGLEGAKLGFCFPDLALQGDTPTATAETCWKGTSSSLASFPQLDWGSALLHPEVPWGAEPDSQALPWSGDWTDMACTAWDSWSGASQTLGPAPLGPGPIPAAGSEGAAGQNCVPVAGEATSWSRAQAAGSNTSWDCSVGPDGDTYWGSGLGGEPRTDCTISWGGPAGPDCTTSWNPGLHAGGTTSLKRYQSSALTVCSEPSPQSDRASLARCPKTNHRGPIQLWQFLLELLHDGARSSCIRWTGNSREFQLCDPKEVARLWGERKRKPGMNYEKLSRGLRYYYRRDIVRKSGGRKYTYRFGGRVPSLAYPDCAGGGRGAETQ
Particulars: protein: recombinant; tags: N-terminal GST; dsDNA, one strand shown. In a few lines: as §1

A further assay has as its target T11, ELF3 (Homo sapiens, UniProt P78545 1-371).
T11 sequence: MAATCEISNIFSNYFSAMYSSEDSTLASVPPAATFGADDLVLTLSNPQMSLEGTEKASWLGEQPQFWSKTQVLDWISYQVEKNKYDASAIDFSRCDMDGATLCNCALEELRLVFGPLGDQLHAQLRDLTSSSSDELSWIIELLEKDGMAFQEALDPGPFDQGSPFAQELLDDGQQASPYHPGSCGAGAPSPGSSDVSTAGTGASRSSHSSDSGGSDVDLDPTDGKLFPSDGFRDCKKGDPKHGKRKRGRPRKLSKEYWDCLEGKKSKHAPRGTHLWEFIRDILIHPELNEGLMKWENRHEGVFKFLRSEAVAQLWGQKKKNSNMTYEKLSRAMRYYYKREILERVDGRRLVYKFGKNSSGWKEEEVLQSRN
Particulars: protein: recombinant; tags: N-terminal GST; dsDNA, one strand shown. A digest of the protocol:
as §1

The target of another assay is CRX (Homo sapiens, UniProt O43186 1-299). Particulars: protein: recombinant; tags: N-terminal GST; dsDNA, one strand shown. In a few lines: as §1
Sequence of CRX (O43186 whole entry): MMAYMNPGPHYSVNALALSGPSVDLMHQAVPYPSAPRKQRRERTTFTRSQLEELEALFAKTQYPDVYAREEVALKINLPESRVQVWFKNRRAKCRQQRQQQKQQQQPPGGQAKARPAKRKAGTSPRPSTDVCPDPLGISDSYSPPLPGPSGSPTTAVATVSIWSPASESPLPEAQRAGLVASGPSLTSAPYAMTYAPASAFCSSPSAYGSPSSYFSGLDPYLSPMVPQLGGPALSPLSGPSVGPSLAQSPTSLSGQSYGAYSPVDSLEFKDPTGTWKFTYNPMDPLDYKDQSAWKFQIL
The target in the next assay is ETV1 (Homo sapiens, UniProt P50549 1-477). Particulars: protein: recombinant; tags: N-terminal GST; dsDNA, one strand shown. A digest of the protocol: as §1
Sequence of ETV1 (P50549 whole entry): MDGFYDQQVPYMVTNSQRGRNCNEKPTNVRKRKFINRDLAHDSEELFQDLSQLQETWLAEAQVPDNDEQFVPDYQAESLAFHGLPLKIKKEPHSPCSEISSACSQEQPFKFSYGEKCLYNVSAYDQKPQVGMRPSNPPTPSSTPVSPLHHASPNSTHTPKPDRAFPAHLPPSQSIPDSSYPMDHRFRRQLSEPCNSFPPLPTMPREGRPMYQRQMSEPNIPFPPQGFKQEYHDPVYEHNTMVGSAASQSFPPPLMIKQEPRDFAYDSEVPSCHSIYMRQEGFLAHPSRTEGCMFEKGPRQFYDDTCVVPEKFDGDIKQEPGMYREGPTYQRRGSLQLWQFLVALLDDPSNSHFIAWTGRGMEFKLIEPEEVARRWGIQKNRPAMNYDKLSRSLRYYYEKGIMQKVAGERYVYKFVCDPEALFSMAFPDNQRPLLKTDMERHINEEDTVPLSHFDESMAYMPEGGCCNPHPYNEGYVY

Sequence of ELF1 (P32519 whole entry): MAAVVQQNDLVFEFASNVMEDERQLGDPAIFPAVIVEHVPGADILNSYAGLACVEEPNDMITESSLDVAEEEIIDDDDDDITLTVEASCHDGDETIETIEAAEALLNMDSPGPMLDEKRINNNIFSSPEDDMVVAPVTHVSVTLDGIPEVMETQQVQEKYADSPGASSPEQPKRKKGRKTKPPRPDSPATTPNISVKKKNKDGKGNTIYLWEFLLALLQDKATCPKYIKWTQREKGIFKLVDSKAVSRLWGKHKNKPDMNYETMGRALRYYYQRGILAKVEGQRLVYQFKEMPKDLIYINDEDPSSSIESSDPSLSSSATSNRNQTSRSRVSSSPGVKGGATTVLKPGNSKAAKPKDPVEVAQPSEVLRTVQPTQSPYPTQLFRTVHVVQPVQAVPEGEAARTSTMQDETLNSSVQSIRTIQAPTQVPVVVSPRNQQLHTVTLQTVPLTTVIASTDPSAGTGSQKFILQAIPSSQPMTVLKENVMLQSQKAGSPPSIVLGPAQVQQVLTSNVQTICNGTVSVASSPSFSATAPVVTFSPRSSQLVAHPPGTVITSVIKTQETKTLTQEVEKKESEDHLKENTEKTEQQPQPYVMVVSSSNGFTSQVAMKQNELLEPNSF
Sequence of ETV5 (P41161 whole entry): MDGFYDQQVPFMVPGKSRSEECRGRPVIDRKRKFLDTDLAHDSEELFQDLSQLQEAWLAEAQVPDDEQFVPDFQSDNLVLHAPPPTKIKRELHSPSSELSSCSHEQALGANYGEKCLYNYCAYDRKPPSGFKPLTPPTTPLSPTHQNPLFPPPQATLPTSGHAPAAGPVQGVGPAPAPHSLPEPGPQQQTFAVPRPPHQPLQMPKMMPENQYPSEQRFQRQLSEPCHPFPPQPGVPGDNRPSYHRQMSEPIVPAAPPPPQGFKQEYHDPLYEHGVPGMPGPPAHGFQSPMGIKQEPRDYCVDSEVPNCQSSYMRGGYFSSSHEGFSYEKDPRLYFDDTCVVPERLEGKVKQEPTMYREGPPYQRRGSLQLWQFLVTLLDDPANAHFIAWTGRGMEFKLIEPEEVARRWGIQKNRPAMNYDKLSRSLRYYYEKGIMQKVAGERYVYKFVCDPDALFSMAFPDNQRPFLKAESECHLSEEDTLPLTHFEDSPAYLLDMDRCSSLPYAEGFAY
Sequence of ELF4 (Q99607 whole entry): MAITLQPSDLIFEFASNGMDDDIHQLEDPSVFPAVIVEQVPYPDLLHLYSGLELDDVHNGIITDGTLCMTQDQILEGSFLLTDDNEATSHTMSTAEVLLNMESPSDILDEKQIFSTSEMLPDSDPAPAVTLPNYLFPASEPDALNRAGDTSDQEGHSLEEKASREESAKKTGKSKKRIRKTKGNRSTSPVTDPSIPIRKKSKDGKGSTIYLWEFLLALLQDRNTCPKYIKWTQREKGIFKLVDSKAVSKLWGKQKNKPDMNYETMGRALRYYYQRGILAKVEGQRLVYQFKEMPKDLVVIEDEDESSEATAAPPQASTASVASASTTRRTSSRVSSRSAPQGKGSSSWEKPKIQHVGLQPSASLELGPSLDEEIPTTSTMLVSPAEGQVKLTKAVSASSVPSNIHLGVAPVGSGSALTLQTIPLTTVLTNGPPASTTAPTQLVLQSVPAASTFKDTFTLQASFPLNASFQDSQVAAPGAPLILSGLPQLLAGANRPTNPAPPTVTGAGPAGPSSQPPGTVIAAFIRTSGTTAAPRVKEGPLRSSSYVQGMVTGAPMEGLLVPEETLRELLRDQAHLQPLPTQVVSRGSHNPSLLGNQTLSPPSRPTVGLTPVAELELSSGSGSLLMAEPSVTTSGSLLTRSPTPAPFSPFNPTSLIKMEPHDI

Take AAGCTT: the binding signal in the assay with FLI1 is 1.31 fold enrichment (6-mer frequency, TF over GST control); with ELK1, 1.33 fold enrichment (6-mer frequency, TF over GST control); with GABPA, 1.22 fold enrichment (6-mer frequency, TF over GST control); in the assay with ERG, 1.33 fold enrichment (6-mer frequency, TF over GST control); with ELF1, 1.2 fold enrichment (6-mer frequency, TF over GST control); with EHF, 1.26 fold enrichment (6-mer frequency, TF over GST control). Also, the binding signal is 1.23 fold enrichment (6-mer frequency, TF over GST control) with SPI1; 1.32 fold enrichment (6-mer frequency, TF over GST control) with SPIB; 1.31 fold enrichment (6-mer frequency, TF over GST control) in the assay with ELK3; 1.16 fold enrichment (6-mer frequency, TF over GST control) in the assay with FEV; 1.25 fold enrichment (6-mer frequency, TF over GST control) with ETV5; 1.84 fold enrichment (6-mer frequency, TF over GST control) in the assay with HSF1. Also, the binding signal was 1.24 fold enrichment (6-mer frequency, TF over GST control) with SPIC; 1.25 fold enrichment (6-mer frequency, TF over GST control) with ELF4; 1.39 fold enrichment (6-mer frequency, TF over GST control) with ELK4; 1.31 fold enrichment (6-mer frequency, TF over GST control) with ETV2; 1.29 fold enrichment (6-mer frequency, TF over GST control) with ELF3; 2.33 fold enrichment (6-mer frequency, TF over GST control) in the assay with CRX. Moreover, the binding signal with ETV1 is 1.31 fold enrichment (6-mer frequency, TF over GST control).
